Screens as filed in PubChem.
DT40 TDP1 no CPT – qHTS for Inhibitors of human tyrosyl-DNA phosphodiesterase 1 (TDP1): qHTS in cells in absence of CPT | DT40 Tdp1-/- hTDP1 cells, no CPT, ATP luminescence, 48 h | Potency, µM (highest dose often 46.2 µM), for inactives: top-dose activity change, negative = growth inhibition, hits mostly inhibitors | 420,000 tested, 15% active; also: potency is read from the fitted curve at half-maximal effect; nearly all actives have a fitted effect of over 55% in size
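Camptothecin absent (DMSO only). Human TDP1-complemented DT40 knockout cells, 400 cells/well, 37 °C for minimum 48 hr; ATP measured via CellTiter-Glo, 30 min dark incubation, luminescence.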
IL-1B inflam inh – blocks inflammasome-driven IL-1 beta release | THP-1 LPS/ATP IL-1B secretion, AlphaLISA, 16 h; hits give low values | activity change, % at 57.5 µM | 360,000 tested, 4.7% active | AID 743279; in the data active = activity change below about -50%; inconclusive = mostly about -30% to -49%
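Secreted IL-1B measured by AlphaLISA bead assay after 16 h compound exposure of THP-1 cells; compounds (final up to 57.5 uM) added 1 h before LPS (250 ng/mL) and ATP (1.25 mM) stimulation; lower signal means less secretion.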
HT1080 IDH1KD tx – kills HT-1080 cells with IDH1 knockdown. Potency, µM (titrated, usually from 46.1 µM), inactives show at the highest dose activity, negative = toxicity, actives largely listed as cytotoxic. 360,000 tested, 2% active. HT-1080 IDH1 knockdown viability, ATP luminescence, 48 h;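 also: potency is read from the fitted curve at half-maximal effect; 0% = DMSO wells and -100% = cell-free medium wells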
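Viability of IDH1-knockdown HT-1080 fibrosarcoma cells was assessed by CellTiter-Glo after 48 h at 37 °C with titrated compound; concentration-effect curves were classified by fit quality and response size.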
DT40 TDP1 CPT – DT40-hTDP1 cell growth loss with CPT; chicken DT40 Tdp1-/-;hTDP1 cells + 20 nM CPT, ATP luminescence, 48 h; Potency, µM (series often up to 46.2 µM), for the others: at the top dose activity change, negative = growth inhibition, usual class: inhibitors; 420,000 tested, 12% active; also: potency is read from the fitted curve at half-maximal effect; nearly all actives have a fitted effect of over 55% in size
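Cell growth measured by CellTiter-Glo luminescence after a minimum 48 h, 37 C compound exposure with 20 nM CPT in Tdp1-knockout DT40 cells stably expressing hTDP1, seeded 400/well; qHTS titration format.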
HT1080NT lethal – kills 2HG-producing HT-1080-NT fibrosarcoma cells; HT-1080-NT fibrosarcoma viability, CellTiter-Glo ATP luminescence, 48 h; Potency, µM (highest dose often 46.1 µM), inactives show top-dose activity, negative = less viability, hits mostly cytotoxic; 360,000 tested, 1.6% active; AID 686970;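 also: NT is the 2HG producing partner of a matched IDH1 knockdown line; potency is read from the fitted curve at half-maximal effect; 0% = DMSO-treated cells and -100% = media-only wells without cells; nearly all actives have a fitted effect of over 55% in size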
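Read-out is CellTiter-Glo luminescence after 10 minutes at room temperature, following 48 hours' compound treatment of HT-1080-NT cells (750 cells/well, RPMI, 5% FBS, 37 degrees C).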
An asterisk follows results filed as active; ? = inconclusive; / = no result given; [ ] = dose if it differs, or a comment. The list is not random: actives were taken first. Their share in the collection is about 19%. Unless noted, calls follow the shape of the dose curve; as a rule, active = well fitted curve in the direction sought with a large enough effect; inconclusive = small, poorly fitted or top-dose-only effect, or another doubt; inactive = no such curve, though single readings can be large; an effect the other way counts as inactive or inconclusive. Unless noted, % is scaled to controls: 0 for no effect and ±100 for the full control effect.

SMILES | DT40 TDP1 no CPT | IL-1B inflam inh | HT1080 IDH1KD tx | DT40 TDP1 CPT | HT1080NT lethal
N#Cc1ccc(C(=O)Nc2cc(-c3ccccc3)nn2-c2ccccc2)cc1 | -28.3% | -16.9 | -19.7% | ? | -9.6%
C=CCn1c(SCC(=O)N2CCOCC2)nc2sc(C)c(C)c2c1=O | -29.4% | -13.0 | -2.6% | -18.6% | -18.7%
CC(C)Cn1cc(NC(=O)N2CCN(c3cccc(C(F)(F)F)c3)CC2)c2ccccc2c1=O | 16.4µM* | / | / | 14.6µM* | /
COCCNc1cc(C)nc2cc(-c3ccc(C)cc3)nn12 | -8.5% | -7.2 | -19.3% | 2.5% | -1.8%
C=CCn1c(=O)c(C(=O)NCCc2ccccc2)c(O)c2ccccc21 | ? | 12.4 | -1.3% | 20.6µM* | -21.1%
CCCN1CN=C(Nc2nc3ccccc3o2)NC1 | 9.1% | 16.4 | 17.5% | -21.4% | 23.8%
C[C@@H]1CN([C@@H](C)CO)C(=O)c2cc(NC(=O)c3ccccc3)ccc2O[C@@H](C)CCCCO[C@@H]1CN(C)Cc1ccc(C(F)(F)F)cc1 | 7.31µM* | ? | ? | 9.2µM* | -27.6%
CCCN1C(C)C(C(=O)OCC)=CN(Cc2cccc(I)c2)S1(=O)=O (stereo unspecified) | 16.4µM* | 5.3 | -11.1% | ? | -13.9%
O=C(COc1ccc(F)cc1)N/N=C/c1cccc2cccnc12 | 16.4µM* | 164.1 | ? | 20.6µM* | -29.5%
Cc1ccc(CS(=O)Cc2ccc(C(=O)N3CCN(c4cccc(C)c4C)CC3)o2)cc1 (stereo unspecified) | 20.6µM* | -22.0 | -27.8% | ? | -28.8%
CCCN(CC(=O)Nc1ccccc1C)C(=O)Cc1cccs1 | 21.6% | -6.7 | 7.7% | -12.8% | 1.0%[9.24 µM]
CN(CC(=O)Nc1cccc(F)c1)C(=O)/C=C/c1ccc2ccccc2n1 | 0.2% | -50.7* | -0.8% | ? | -3.2%
CCC(C)n1ncn(-c2ccc(N3CCN(c4ccc(OC[C@H]5CO[C@](Cn6cncn6)(c6ccc(Cl)cc6Cl)O5)cc4)CC3)cc2)c1=O (stereo partly specified) | -26.6% | / | / | -13.8% | /
COc1ccc(Cl)cc1Cn1c(C)c(C(=O)NCc2ccc(C#N)cc2)sc1=O | 18.4µM* | -20.9 | -18.1% | 23.1µM* | -27.2%
Cc1ccc(C)c(S(=O)(=O)N2CCN(C(=O)C3CCN(C(=O)c4ccc(F)cc4)CC3)CC2)c1 | ? | -0.2 | -0.7% | ? | 0.1%
CC(=O)c1cccc(OCC(=O)N2CCCc3ccccc32)c1 | 16.4µM* | 54.7 | 20.0% | ? | 14.8%
CCOCCCNC(=S)N1CCN(c2nc(-c3ccc(F)cc3)cs2)CC1 | ? | 0.0 | ? | ? | 20.6µM*
CCOc1ccc(C(=O)Nc2ncccc2Cl)cc1 | -11.2% | -14.9 | -6.0% | -4.9% | 2.5%
CCOc1ccc(CCNC(c2cccc(Cl)c2)c2nnc(-c3ccccc3)o2)cc1OCC (stereo unspecified) | 25.9µM* | / | / | 16.4µM* | /
CCC(C)c1ccc(NC(=S)Nc2ccc(OC)c(OC)c2)cc1 (stereo unspecified) | ? | -13.2 | -3.9% | ? | -1.7%
CCCCCCCCNCCS(=O)(=O)NCc1ccccc1 | 16.4µM* | -52.5* | -19.8% | ? | -2.7%
c1ccc(-n2nnnc2SCc2cccc(CSc3nnnn3-c3ccccc3)n2)cc1 | 13µM* | -9.9 | -12.8% | ? | -9.4%
COc1ccc(C(CNC(=O)c2oc3ccc(C)cc3c2C)N2CCOCC2)cc1 (stereo unspecified) | -94.4% | / | / | 23.1µM* | /
CCc1ccc(S(=O)(=O)c2nnn(-c3cccc(C)c3)c2N)cc1 | 14.6µM* | / | / | 20.6µM* | /
CCn1cc(Cl)c(C(=O)Nc2ccc(OC)c(OC)c2)n1 | -9.2% | -20.3 | 0.3% | -7.3% | 16.1%
SMILES | DT40 TDP1 no CPT | IL-1B inflam inh | HT1080 IDH1KD tx | DT40 TDP1 CPT | HT1080NT lethal
CCOC(=O)c1c(S(=O)(=O)N2CCC(C(=O)NCc3cccc(C)c3)CC2)c(C)n(C)c1C | -13.9% | / | / | 0.0% | /
CCC(C)NCC(=O)Nc1ccc(S(N)(=O)=O)cc1 (stereo unspecified) | -33.2% | 6.9 | 23.4% | ? | 24.6%
Nc1nc(N)c2cc(Sc3ccc4ccccc4c3)ccc2n1 | 8.2µM* | ? | 5.8µM* | 18.4µM* | 8.2µM*
CCOc1ccc(N2C(=O)CC(N3CC(C)OC(C)C3)C2=O)cc1 (stereo unspecified) | 1.4% | 10.3 | -6.3% | -3.1% | -7.6%
CCn1c(C)c(C)c2cc(C(=O)NCc3cccc(C)c3)ccc21 | ? | / | / | 23.1µM* | /
COc1cccc(CN(C)C(=O)c2cc(S(=O)(=O)N3CCCC3)ccc2C)c1OC | ? | 20.9 | 0.0% | ? | 5.0%
C[C@@]12C(=O)Nc3ccccc3C(=O)N1[C@H]1c3cc(Br)ccc3OC[C@@H]1[C@@H]2c1ccccc1 | ? | -4.9 | 5.8µM* | ? | ?
CCCOCc1cc(CN2CCN(c3cccc(Cl)c3)CC2)c(O)c2ncccc12 | 5.17µM* | / | / | 5.8µM* | /
Cc1ccc(N=C2NC(=O)/C(=C/c3cn(C)c4ccccc34)S2)cc1C | 18.4µM* | -24.7 | 0.3% | 18.4µM* | -4.4%
COc1ccc(-c2cc3nc(NCC4CCCCC4)n(C)c(=O)c3s2)cc1OC | ? | 13.1 | ? | ? | 17.4%
Cn1c(/C=C(\C#N)C(N)=S)ccc1-c1ccc(Br)cc1 | ? | 84.8 | ? | -29.1% | ?
Cc1nc2ccccc2c(=O)n1NC(=O)c1cccc(Cl)c1 | ? | 29.2 | -2.0% | -22.6% | 5.0%
Cc1csc(SCC(=O)Nc2ncc(Cl)c(C)c2Cl)n1 | ? | 3.7 | 15.2% | -20.9% | 13.5%
CCc1ccc(-n2c(=O)c3sc4ccccc4c3n(CC(=O)N(CC)Cc3ccccc3)c2=O)cc1 | 18.4µM* | / | / | 18.4µM* | /
Cc1ccccc1NC(=O)C(=O)NCC1CCCN1S(=O)(=O)c1cccs1 (stereo unspecified) | ? | 4.0 | 15.9% | -29.1% | 15.9%
Cc1ccc(-c2ccc(CN3C(C(C)C)C(=O)N(Cc4cn(CCC5OCCO5)nn4)CCS3(=O)=O)cc2)c(C)c1 (stereo unspecified) | 18.4µM* | ? | 23.1µM* | 9.2µM* | ?
O=C(Nc1ccc(F)c(Cl)c1)N1CC=C(c2c[nH]c3ccccc23)CC1 | 16.4µM* | / | / | 23.1µM* | /
O=C(CSc1ncc(-c2ccccc2)nn1)NCc1ccco1 | -16.0% | 19.2 | -8.2% | -22.0% | -2.3%
O=C1C(=O)N(c2ccccn2)C(c2cccc(F)c2)/C1=C(/O)c1ccccc1 (stereo unspecified) | -2.5% | 9.7 | -0.7% | 7.5% | 11.6%
CCOC(=O)c1cc2c(=O)n3ccccc3nc2n(CC2CCCO2)c1=NC(=O)c1cccc(C(F)(F)F)c1 (stereo unspecified) | -23.9% | / | / | -25.5% | /
CC1CN(c2ccc(Oc3ccccc3)cc2)c2nc3c(c(=O)[nH]c(=O)n3C)n2C1 (stereo unspecified) | 25.9µM* | 0.0 | -1.6% | 18.4µM* | -6.4%
